KB-V1 MDR tox: KB-V1 MDR subline cytotoxicity | KB-V1 MDR cells viability, CellTiter-Glo, 72 h | Potency, µM (top dose mostly 46.1 µM), most hits filed as cytotoxic | 400,000 tested, 3.4% active | AID 1347076; further: nearly all actives have a fitted effect of over 60% in size
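Cytotoxicity toward P-gp-expressing KB-V1 cells was determined as loss of CellTiter-Glo luminescence after 72 h at 37 degrees C. Compounds were tested in quantitative HTS format across a concentration range, with curves fitted to normalized data.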
KB-3-1 cytotox: KB-3-1 parental cell cytotoxicity; 400,000 tested, 1.4% active; KB-3-1 viability, CellTiter-Glo ATP luminescence, 72 h; Potency, µM (doses to about 46.1 µM), hits mostly cytotoxic; further: nearly all actives have a fitted effect of over 60% in size
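Luminescent ATP read-out (CellTiter-Glo) measures survival of drug-naive KB-3-1 cells after 72 h compound exposure at 37 °C. Titration series was screened from lowest to highest concentration, with DMSO vehicle plates as background controls.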
ASM inhibitor: inhibitors of human secretory acid sphingomyelinase. 340,000 tested, 0.006% active. Potency, µM (doses to about 57.5 µM), actives largely listed as inhibitors. placental ASM, HMU-PC fluorogenic substrate, 60 min
Target sequence (P17405 47-631 limits assumed): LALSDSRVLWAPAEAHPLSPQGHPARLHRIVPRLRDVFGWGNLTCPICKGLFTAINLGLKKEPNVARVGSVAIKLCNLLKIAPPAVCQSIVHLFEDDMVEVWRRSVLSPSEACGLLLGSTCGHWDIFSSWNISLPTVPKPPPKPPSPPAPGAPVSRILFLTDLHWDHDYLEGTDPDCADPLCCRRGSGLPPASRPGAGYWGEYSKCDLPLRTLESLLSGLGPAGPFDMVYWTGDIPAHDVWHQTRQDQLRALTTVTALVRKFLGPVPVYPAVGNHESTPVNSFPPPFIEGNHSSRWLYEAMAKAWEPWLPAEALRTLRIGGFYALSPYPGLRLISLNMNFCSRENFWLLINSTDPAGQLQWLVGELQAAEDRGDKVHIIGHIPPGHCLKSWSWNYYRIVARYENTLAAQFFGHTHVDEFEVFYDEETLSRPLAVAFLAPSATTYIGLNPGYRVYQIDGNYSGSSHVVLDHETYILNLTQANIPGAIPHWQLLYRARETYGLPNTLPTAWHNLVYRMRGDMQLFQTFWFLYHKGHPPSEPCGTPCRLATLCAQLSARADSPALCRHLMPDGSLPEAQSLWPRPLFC
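qHTS format. ASM enzyme prepared from human placenta hydrolyses the fluorogenic substrate HMU-PC0 (9 uM final) over 60 min at 37 °C after a 10 min compound preincubation.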
Giardia killer: Giardia lamblia killing; Giardia lamblia trophozoite viability; activity change, % at 7.66 µM, hits read low; 340,000 tested, 0.15% active; AID 540267; in the data active means activity change below about -80%; inconclusive means between about -30% and that limit;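 further: parasites exposed to compound for two days anaerobically before the ATP read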
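Trophozoites 100 cells/well + cpd; 48 hrs, 37 deg C, anaerobic. ATPLite 1-Step added, 15-30 min RT, luminescence read (ATP-based viability).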
SW480 rereplic: inducers of DNA re-replication in SW480 colon cancer cells; SW480 DNA re-replication, Hoechst DNA content imaging, 48 h; Potency, µM (top dose mostly 46.1 µM), hits mostly activators; 340,000 tested, 1.8% active; AID 624297; further: nearly all actives have a fitted effect of over 55% in size
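First, 250 cells per well were seeded. Next, compound or vehicle (23 nL) was pinned in, plates sat 48 hr at 37 C. Finally Hoechst was added for 40 min before fluorescence scanning.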
MCF10A rereplic: induces DNA re-replication in MCF 10a normal breast cells | MCF 10A DNA re-replication, Hoechst nuclear intensity, 48 h | Potency, µM (series often up to 46.1 µM), usual class: activators | 350,000 tested, 2.9% active | AID 624296; further: nearly all actives have a fitted effect of over 50% in size
Of the large screens only hits and unclear results are named; the others gave an inactive call. Most compounds without a hit are left out; they make up all but 6.9% or so of the library. Unless noted, the call rests on the fitted dose curve; in most records, active means well fitted curve in the direction sought with a large enough effect; inconclusive means small, poorly fitted or top-dose-only effect, or another doubt; inactive means no such curve, though single readings can be large; an effect the other way counts as inactive or inconclusive.

Cc1ccc(Cl)cc1N(Cc1ccc(C(=O)NCc2cccnc2)cc1)S(=O)(=O)c1ccccc1	KB-V1 MDR tox 15µM
Cn1ncc(Cl)c1C(=O)NCc1ccc(Cl)cc1	KB-V1 MDR tox 3.7µM, KB-3-1 cytotox inconclusive, SW480 rereplic inconclusive
Cc1nc(C(=O)Nc2ccc(Cl)cc2)sc1C1(C)CC(c2cccc([N+](=O)[O-])c2)=NO1 (configuration not stated)	none
COc1cc(C(C(=O)NC2CCCC2)N(Cc2ccco2)C(=O)c2snc(C(N)=O)c2N)cc(OC)c1OC (configuration not stated)	KB-V1 MDR tox inconclusive
COc1ccc(NC(=O)c2oc3ccccc3c2NC(=O)Cc2coc3ccc(C)cc23)cc1	none (no result: ASM inhibitor, Giardia killer, SW480 rereplic, MCF10A rereplic)
O=C1c2ccccc2C(=O)N1CCc1csc(-c2cccc(Cl)c2)n1	KB-V1 MDR tox inconclusive, MCF10A rereplic inconclusive
COc1ccccc1CNCc1ccc2c(c1)OCO2	KB-V1 MDR tox inconclusive (no result: ASM inhibitor, Giardia killer, SW480 rereplic, MCF10A rereplic)
Cc1cc2c(n1-c1ccc(Br)cc1)CC(C)(C)CC2=O	KB-V1 MDR tox 26µM
N/C(=N\O)c1ccc([N+](=O)[O-])s1	Giardia killer -88.2
COCCNC(=O)Cn1c(-c2cccs2)cc2cc(Cl)ccc21	none (no result: ASM inhibitor, Giardia killer, SW480 rereplic, MCF10A rereplic)
Cc1c(Cl)c([N+](=O)[O-])nn1CC(=O)NC(C)C1CC2CCC1C2 (configuration not stated)	KB-3-1 cytotox 23µM
COc1ccc(NC(=O)c2nc(C)c(C3(C)CC(c4cccnc4)=NO3)s2)cc1 (configuration not stated)	KB-V1 MDR tox inconclusive, KB-3-1 cytotox 4.61µM, SW480 rereplic 7.31µM, MCF10A rereplic inconclusive
Cc1[nH]n(-c2ccccc2)c(=O)c1/C=N/N(C)c1ccccc1	KB-V1 MDR tox 15µM, SW480 rereplic inconclusive
Clc1ccc(Nc2cc(-c3ccccc3)nc3ncnn23)cc1	MCF10A rereplic inconclusive
CSc1cccc(NC(=O)CCCOc2ccc(Cl)cc2Cl)c1	none
CCOc1ccc(NC(=O)CN(C)C(=O)c2cn(-c3ccc(C)cc3)nc2-c2cccc(OC)c2)cc1OCC	KB-V1 MDR tox 5.8µM, MCF10A rereplic inconclusive
O=C(NCc1ccccc1F)C(=O)NCC(c1ccc2c(c1)OCO2)N1CCOCC1 (configuration not stated)	none (no result: ASM inhibitor, Giardia killer, SW480 rereplic, MCF10A rereplic)
O=C(NCCN1CCN(c2cccc(Cl)c2)CC1)c1ccc(CSc2nc3ccncc3[nH]2)cc1	KB-3-1 cytotox inconclusive, MCF10A rereplic 18µM
COc1cccc(C(=O)Cn2c(=N)n(C)c3ccccc32)c1	KB-3-1 cytotox 10µM
COc1cccc(CNc2ccc(N3CCC(C)CC3)cc2)c1OC	KB-V1 MDR tox 20.6µM, KB-3-1 cytotox 20.6µM
CCOCCCNC(=O)/C(C#N)=C/c1cc(OC)c(O)c([N+](=O)[O-])c1	KB-V1 MDR tox 5.8µM, KB-3-1 cytotox 7.3µM, SW480 rereplic inconclusive, MCF10A rereplic 4.6µM
Cc1ccc(C)c(N2CCN(CCCNC(=O)c3ccc4nc(N5CCC(C)CC5)sc4c3)CC2)c1	KB-V1 MDR tox inconclusive, KB-3-1 cytotox 21µM (no result: ASM inhibitor, Giardia killer, SW480 rereplic, MCF10A rereplic)
Cc1ccc(-c2csc(N3CCN(CCCn4c(-c5ccncc5)nc5ccccc54)CC3)n2)cc1	KB-V1 MDR tox 18.4µM, KB-3-1 cytotox inconclusive, SW480 rereplic inconclusive, MCF10A rereplic 23.1µM
CC(=O)NC(c1ccc(Cl)cc1)c1c(O)ccc2ccc(O)cc12 (configuration not stated)	none
CCn1c(SCC(=O)N/N=C/C(C)=C/c2ccco2)nnc1-c1ccccc1	KB-V1 MDR tox 14.6µM
CCCCC1=NN(C(=O)c2ccncc2)C(O)(C(F)(F)F)C1 (configuration not stated)	none
CC(CCCC(C)(C)O)NC(=O)c1cc(COc2ccc3ncccc3c2)on1 (configuration not stated)	KB-V1 MDR tox 5.8µM, KB-3-1 cytotox inconclusive
CN(C)c1ccc(/C=C/c2cc[n+](C)cc2)cc1	KB-3-1 cytotox 23µM, SW480 rereplic inconclusive, MCF10A rereplic inconclusive
O=C(Cn1ccc2cc(S(=O)(=O)N3CCCCCC3)ccc21)NCc1ccccc1Cl	none (no result: ASM inhibitor, Giardia killer, SW480 rereplic, MCF10A rereplic)
c1ccc(C(CN2CCOCC2)c2ccccc2)cc1	KB-V1 MDR tox inconclusive
CCOC(=O)c1[nH]c(C)c(C(=O)N2CCN(c3cccc(Cl)c3)CC2)c1C	KB-V1 MDR tox 13µM
Cc1nn2c(Nc3ccc(F)cc3)c3c(nc2c1-c1ccccc1)CCC3	KB-V1 MDR tox inconclusive
CCCN1C/C(=C/c2ccc3c(c2)OCO3)C(=O)/C(=C/c2ccc3c(c2)OCO3)C1	KB-V1 MDR tox inconclusive, KB-3-1 cytotox 23µM, SW480 rereplic 4.6µM, MCF10A rereplic inconclusive
C=CCNC(=S)N1CCN(c2ccc([N+](=O)[O-])cc2)CC1	KB-V1 MDR tox 14.6µM
CCOC(=O)Cc1csc(NC(=O)CCc2ccc(S(=O)(=O)N3CCOCC3)cc2)n1	SW480 rereplic 23µM, MCF10A rereplic inconclusive
CC(C)C(=O)c1cn(CC(=O)NCc2ccco2)c2ccccc12	SW480 rereplic inconclusive
O=S(=O)(NCC1OCCc2ccccc21)c1ccc(S(=O)(=O)N2CCOCC2)cc1 (configuration not stated)	KB-V1 MDR tox 21µM
COC(=O)c1ccc2[nH]c3cccc(/C(=C/c4ccccc4)c4ccccc4)c3c2c1	KB-V1 MDR tox inconclusive, KB-3-1 cytotox inconclusive, MCF10A rereplic 11.6µM
CC(C)(C)c1ccc(CN(Cc2ccco2)Cc2nnnn2C2CCCC2)cc1	KB-V1 MDR tox 16µM, MCF10A rereplic inconclusive
C(=C\c1ccccc1)/CN1CCN(C(c2cc3ccccc3o2)c2nnnn2C2CCCC2)CC1 (configuration not stated)	KB-3-1 cytotox inconclusive (no result: ASM inhibitor, Giardia killer, SW480 rereplic, MCF10A rereplic)
CC1CCN(c2ccc(NC(=O)Cc3ccccc3)cc2)CC1	none
Cc1ccc(OCC(=O)N2CCc3ccccc32)cc1	none
O=C(c1ccc(Cl)cc1)c1cn(Cc2ccccc2)c2cc3c(cc2c1=O)OCCO3	none (no result: ASM inhibitor, Giardia killer, SW480 rereplic, MCF10A rereplic)
Cc1ccc(SCc2nc3ccccc3[nH]2)cc1	SW480 rereplic inconclusive
CCC(=O)N1CCN(c2ccc(Cl)cc2NC(=O)Cc2ccc(Cl)cc2)CC1	KB-V1 MDR tox 3.7µM

Compound activity deposited in PubChem BioAssay by National Center for Advancing Translational Sciences (NCATS).
